From the supplement of paper PMC6555819 come the findings set out here.

Common to all, as to assay: PBM binding z-score (relative to random genomic background probes); higher = stronger binding; sequences stand for … in GC…GCGATTGACAGCGTAGAATGAAGG
Assay [1] deals with PPARg:RXRa DBDmut IVT, anti-RXR (DBD mutation: RXRa K156A/R161A, NR concentration 270 nM, RXRa partner concentration 90 nM). In short, it runs like this: (§1)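 Random background probes are the reference for binding z-scores. These scores derive from regression-normalized fluorescence on custom Agilent 4×180K protein-binding microarrays incubated 1 h with ligand-free nuclear receptor dimers. Binding was detected with antibodies against each partner (one per run).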

Assay [2] has as its system PPARg:RXRa IVT, anti-PPARg (NR concentration 270 nM, RXRa partner concentration 90 nM). The gist of the method: as §1
Assay [3] concerns PPARg DBDmut:RXRa IVT, anti-PPARg (DBD mutation: PPARg1 K132A/R137A, NR concentration 270 nM, RXRa partner concentration 90 nM). In short, it runs like this:
as §1

Assay [4] relates to PPARg DBDmut IVT, anti-PPARg (DBD mutation: PPARg1 K132A/R137A, NR concentration 270 nM). The gist of the method:
as §1

For assay [5], the system named is PPARg homodimer (NR concentration 180 nM). In short, it runs like this:
as §1

In assay [6] the test system is PXR:RXRa (NR concentration 270 nM, RXRa partner concentration 90 nM). In short, it runs like this: as §1
The test system of assay [7] is PXR homodimer (NR concentration 270 nM). In short, it runs like this:
as §1

Assay [8] deals with RARa:RXR (NR concentration 270 nM, RXRa partner concentration 90 nM). The gist of the method:
as §1

In assay [9] the test system is RARa homodimer (NR concentration 270 nM). The gist of the method:
as §1

Assay [10] deals with RARb:RXRa (NR concentration 270 nM, RXRa partner concentration 90 nM). The gist of the method: as §1
Assay [11] has as its system RARb homodimer (NR concentration 270 nM). The gist of the method:
as §1

The subject of assay [12] is RARg:RXRa (NR concentration 270 nM, RXRa partner concentration 90 nM). In short, it runs like this: as §1
Assay [13] deals with RARg homodimer (NR concentration 270 nM). In short, it runs like this: as §1
In assay [14] the test system is RXRa DBDmut IVT, anti-RXR (DBD mutation: RXRa K156A/R161A, NR concentration 90 nM). The gist of the method:
as §1

Assay [15] has as its system RXRa homodimer (NR concentration 180 nM). The gist of the method: as §1
In assay [16] the test system is THRa:RXRa (NR concentration 90 nM, RXRa partner concentration 90 nM). In short, it runs like this:
as §1

The subject of assay [17] is THRa homodimer (NR concentration 90 nM). In short, it runs like this:
as §1

For assay [18], the system named is VDR homodimer (NR concentration 270 nM). In short, it runs like this: as §1

Turning to CCGACTGGTGCAAGGTTACCATAACGCACAGCCA, the PBM binding z-score in [1] is -0.528; in [2], -0.0659; in [3] it was -0.402; in assay [4], -0.928; in [5] it was 0.54; in assay [6], 0.357. Besides, the PBM binding z-score is -0.288 in assay [7]; 0.554 in assay [8]; 0.0426 in assay [9]; 0.894 in assay [10]; 0.979 in assay [11]; 0.462 in assay [12]. Also, the PBM binding z-score came to 0.421 in assay [13]; 0.0825 in assay [14]; 0.899 in assay [15]; 1.08 in [16]; 0.473 in [17]; 0.112 in [18].
CCTAGTTGGTCAAGGTCACAAACGCTATAGGTAC: the PBM binding z-score came out at 2.22 in assay [1]; 3.73 in assay [2]; 1.23 in [3]; 1.64 in assay [4]; 2.99 in [5]; 3.94 in [6]. Also, the PBM binding z-score in assay [7] stood at 1.93; in assay [8] it was 4.17; in assay [9], 2.34; in assay [10], 4.05; in assay [11], 4; in assay [12], 4.1. Further, the PBM binding z-score in [13] stood at 4.24; in assay [14] it was 1.87; in [15], 4.02; in assay [16], 4; in assay [17] it was 3.57; in assay [18], 3.9.
With ACTTCCGGGTCAACGAGGTTATAGCACGCGTATA, the PBM binding z-score in [1] stood at 4.21; in assay [2], 5.27; in assay [3], 1.78; in assay [4] it was 0.785; in assay [5] it was 3.05; in [6], 4.91. Moreover, the PBM binding z-score in assay [7] turned out to be 6.49; in [8], 4.87; in assay [9], 0.82; in assay [10], 3.97; in assay [11], 3.44; in [12] it was 5.17. The PBM binding z-score in [13] is 4.74; in [14] it was 2.62; in assay [15] it was 5.76; in assay [16] it was 4.34; in assay [17] it was 2.68; in [18] it was 4.34.
Consider GATACAGGGTCAAGGCTAGAGTACGCGTATTGAT, for which the PBM binding z-score amounted to 3.54 in [1]; 3.94 in assay [2]; 1.02 in assay [3]; 0.742 in assay [4]; 1.69 in [5]; 3.72 in [6]. Besides, the PBM binding z-score turned out to be 0.503 in [7]; 4.37 in [8]; 0.567 in assay [9]; 4.43 in assay [10]; 3.75 in assay [11]; 5.53 in assay [12]. Moreover, the PBM binding z-score in assay [13] came to 5.01; in [14], 2.4; in [15] it was 5.93; in assay [16] it was 3.52; in assay [17], 1.23; in assay [18], 2.36.
On to TGAATGTGGTTATAAGATCAGGGAACGTTGCAAA, for which the PBM binding z-score was -0.328 in assay [1]; 0.343 in assay [2]; 0.967 in assay [3]; 1.11 in [4]; 0.749 in assay [5]; 0.00497 in assay [6]. Moreover, the PBM binding z-score was 0.777 in assay [7]; -0.382 in [8]; 1.15 in [9]; 0.0382 in [10]; 0.38 in [11]; 0.101 in [12]. Moreover, the PBM binding z-score in assay [13] was 0.404; in assay [14], -0.35; in [15], 0.0364; in [16], 0.133; in assay [17], 0.0859; in assay [18] it was 0.37.
Turning to CAAACTAGGTCTAGAGGTCAAAGTCCGCTTCCCG, the PBM binding z-score was determined as 3.11 in [1]; 4.41 in assay [2]; 0.248 in assay [3]; 0.06 in assay [4]; 3.03 in [5]; 5.4 in assay [6]. The PBM binding z-score was found to be 2.48 in assay [7]; 5.69 in assay [8]; 0.52 in assay [9]; 3.96 in assay [10]; 4.55 in assay [11]; 5.26 in [12]. The PBM binding z-score in assay [13] was found to be 4.46; in [14], 1.89; in [15] it was 5.98; in [16], 3.8; in assay [17] it was 1.56; in assay [18] it was 4.46.
For the sequence TAGCCTAGGTCATTGGCCCAGTATAGTACGCATC, the PBM binding z-score in [1] is 1.34; in [2], 3.13; in [3], 0.481; in assay [4], -0.598; in assay [5] it was 1.5; in assay [6] it was 1.71. Besides, the PBM binding z-score in assay [7] is -0.0601; in assay [8], 2.29; in assay [9] it was -0.585; in assay [10] it was 3.67; in assay [11], 2.57; in assay [12] it was 3.61. For the same sequence, the PBM binding z-score in assay [13] amounted to 4.14; in assay [14], 1.51; in assay [15] it was 2.56; in assay [16] it was 2.76; in assay [17], 0.907; in assay [18] it was 0.973.
CTACCAAGGTGACCAAGGTCGTTGATTACTATTC: the PBM binding z-score in assay [1] was 1.56; in [2], 2.32; in [3], -0.302; in assay [4], -0.385; in assay [5], 0.966; in [6], 2.3. In addition, the PBM binding z-score is 1.04 in assay [7]; 2.16 in assay [8]; -0.214 in [9]; 1.65 in [10]; 1.86 in assay [11]; 1.47 in assay [12]. The PBM binding z-score in [13] came to 1.08; in assay [14] it was 1.1; in assay [15], 1.66; in assay [16] it was 2.92; in [17], 1.76; in assay [18], 2.06.
